ssDAF-12 act – activates DAF-12 receptor from parasite S. stercoralis; HEK293 ssDAF-12/GRIP1 lit1-tk-luc reporter, luminescence; % of 3 µM dafachronic acid response; activation, % at 6.8 µM; hit rate 1% among 370,000;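 active = activation above the mean over all tested compounds plus 3 SD, cut at about 0.9% in these data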;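 note: 0% = DMSO-only wells and 100% = 3 µM delta7-dafachronic acid wells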
hgDAF-12 ag – hgDAF-12 agonism, primary luciferase screen; HEK293 GAL4-hgDAF12 UAS-luciferase reporter, agonist luminescence; normalized to butyrate control; activation, % at 6.8 µM; hit rate 1.8% among 370,000; AID 687014;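 active = activation above a cutoff set at the mean of all screened compounds plus 3 SD, cut at about 10% in these data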;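 note: 0% = DMSO wells and 100% = sodium butyrate wells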
DAX1 inh-1 – inhibitors of DAX1 repression of SF-1 activated StAR promoter; HEK293T StAR-luciferase reporter, SF-1/DAX-1 repression relief; inhibition, % at 6.8 µM; hit rate 1.1% among 370,000;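 active = inhibition above the mean over all tested compounds plus 3 SD, cut at about 3.6% in these data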;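 note: 0% = DAX-1 cells with DMSO and 100% = cells lacking DAX-1 with DMSO; higher inhibition means more luminescence from relief of DAX-1 repression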
hcDAF-12 act – activates DAF-12 receptor from parasite H. contortus; HEK293 hcDAF-12 lit1-tk-luc reporter, luminescence; 0% DMSO, 100% Δ7-dafachronic acid; activation, % at 6.8 µM; hit rate 1.4% among 370,000; AID 652067;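 active = activation above the mean of all tested compounds plus 3 SD, cut at about 5.5% in these data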;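 note: 100% = response to 3 µM Δ7-dafachronic acid high control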
DAX1 inh-2 – NR0B1 (DAX1) inhibition | inhibition, % at 6.75 µM | hit rate 0.99% among 340,000 | P51843 | HEK293 Gal4-DAX1 luciferase reporter, luminescence;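 active = inhibition above the mean over all tested compounds plus 3 SD, cut at about 4.2% in these data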;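 note: 0% = DAX1-transfected cells with DMSO and 100% = empty-vector control cells with DMSO; inhibition shows as a rise in luminescence from relieved DAX1 repression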
Target sequence (P51843 207-470 limits assumed): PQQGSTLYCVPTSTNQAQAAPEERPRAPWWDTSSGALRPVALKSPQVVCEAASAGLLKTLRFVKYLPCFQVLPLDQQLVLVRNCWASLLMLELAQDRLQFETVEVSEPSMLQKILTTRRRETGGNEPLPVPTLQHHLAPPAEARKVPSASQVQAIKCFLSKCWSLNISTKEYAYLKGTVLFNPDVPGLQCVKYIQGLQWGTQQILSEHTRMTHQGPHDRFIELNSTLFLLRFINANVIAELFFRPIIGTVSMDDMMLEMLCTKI
LXR ag – counter-screen for hcDAF-12 agonists: agonists of human LXR-beta; shares compounds with hcDAF-12 act; HEK293 Gal4-LXR tk-luc reporter, luminescence, 24 h; normalized: DMSO 0%, positive control 100%; activation, % at 6.8 µM; 3,400 tested, under 10 active; AID 743027;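 active = mean percent activation of the reporter above a cutoff set as the average over tested compounds plus their standard deviation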
hcDAF12 conf – confirmation of H. contortus DAF-12 agonists; shares compounds with hcDAF-12 act; activation, % at 6.8 µM; AID 743032; hit rate 61% among 3,400; HEK293 hcDAF-12 lit1-tk-luc reporter, luminescence; % of Δ7-dafachronic acid response;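 active = mean activation across triplicate tests above the threshold derived from the earlier primary screen, cut at about 5.5% in these data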;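 note: 0% = DMSO only wells and 100% = 3 µM Δ7-dafachronic acid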
Active calls of the source: *; . = no result given. Shown are actives, neighbours in structure and some others; about 4.1% of the full set was active somewhere.

SMILES | ssDAF-12 act | hgDAF-12 ag | DAX1 inh-1 | hcDAF-12 act | DAX1 inh-2 | LXR ag | hcDAF12 conf
O=C1c2cccc3cccc(c23)C(=O)N1CCc1ccccc1 | 2.1* | 8 | 2 | 14* | 1 | 1 | 9.4*
C/C(=N\NC(=O)c1c(Br)c(C)nn1C)c1cccc(NC(=O)c2ccccc2F)c1 | -2 | -1 | 0 | -1 | -1 | . | .
Cc1ccccc1N1CCN(Cc2c[nH]c3ccccc23)CC1 | 0 | 1 | 0 | 6.6* | 0 | 0 | 4
O=C(CSCC(=O)N1CCCCC1)Nc1nc(-c2cccs2)cs1 | 0 | 6 | 0 | 9.1* | 1 | 0 | 6.0*
O=C(/C=C/c1ccco1)NC(=S)Nc1ccccc1O | 0 | 3 | 0 | 6.8* | . | 0 | 5
COc1ccc(Cc2c(-c3cccc(Cl)c3)nc3cc(C)c(Br)c(C)n23)c(C)c1 | 2.0* | 4 | 0 | 6.9* | . | 0 | 5
CCN(CC)c1ccc(C2Nc3cccc4cccc(c34)N2)cc1 | 0 | 8 | 1 | 4 | 0 | . | .
Cc1cccc(C)c1-n1nnnc1C(c1ccccc1)N1CCN(C/C=C/c2ccccc2)CC1 (stereo not drawn) | -1 | 2 | 2 | -1 | . | . | .
COc1ccc(OC)c(Nc2ccc(C(=O)O)cc2[N+](=O)[O-])c1 | 0 | 2 | -1 | 8.4* | 0 | 0 | 2
C/C(=N\Nc1nc2c(s1)CCCC2)c1ccccc1 | 1.4* | 6 | 2 | 7.4* | 3 | 1 | 11*
COc1ccc(C(=O)NCC2CCN(C(=O)C(=O)c3cccs3)CC2)cc1 | -1 | 3 | 0 | -2 | . | . | .
S=c1[nH]nc(-c2cc(-c3ccccc3)n[nH]2)n1/N=C/c1cccc2ccccc12 | -1 | -2 | -1 | -2 | . | . | .
O=C(Nc1ccccc1)Nc1cccc(Cl)c1Cl | -1 | 6 | 0 | 7.3* | 3 | 0 | 2
Cc1cc(C)cc(C(=O)Oc2cc(C)[nH]c(=O)c2[N+](=O)[O-])c1 | -1 | 0 | 0 | 8.5* | 1 | 0 | 1
O=C(Cn1cncn1)NCc1cccc(OC(F)F)c1 | -1 | -1 | 0 | 6.8* | -1 | 0 | 2
C=CCn1c(O)c(N=Nc2ccccc2[N+](=O)[O-])c2ccccc21 | 1.1* | 5 | 1 | 6.7* | 1 | 0 | 8.4*
CCCN1CCC2(CC1)NC(C(=O)O)Cc1c2[nH]c2ccccc12 (stereo not drawn) | . | . | . | . | 1 | . | .
COc1ccc(C2CC(c3cccc(C)c3)n3ncnc3N2)cc1 (stereo not drawn) | -1 | 0 | -1 | -1 | 1 | . | .
COC(=O)C1(C(=O)OC)C[C@H](/C=C/c2ccccc2)N(Cc2ccccc2OC)[C@@H]1c1cccc(Br)c1 | 0 | 3 | 0 | -1 | . | . | .
O=C(NCc1ccc(Cl)cc1Cl)Nc1ccccc1 | -1 | 7 | 1 | 7.4* | 1 | 0 | 4
CC1CCN(c2ccc(C(=O)O)cc2NS(=O)(=O)c2ccccc2)CC1 | -2 | -1 | 0 | -3 | . | . | .
C=CCN1C(=O)C(=O)N(Cc2nc3ccccc3s2)C1=O | 1.2* | 6 | 1 | 9.6* | 3 | 1 | 9.7*
OCCCNc1nc(-c2ccc(Cl)cc2)nc2ccccc12 | -1 | 1 | 0 | -1 | -1 | . | .
CCCCNC(=O)C[C@H]1C[C@@]2(C(=O)OC)C(=C[C@H](C(C)C)O[C@@H]2C2CC2)N(Cc2ccco2)C1=O | -2 | -2 | 0 | -3 | . | . | .
CN(C)S(=O)(=O)c1ccc(-c2cn3ccccc3n2)cc1 | 0 | 8 | 1 | 0 | 1 | . | .
SMILES | ssDAF-12 act | hgDAF-12 ag | DAX1 inh-1 | hcDAF-12 act | DAX1 inh-2 | LXR ag | hcDAF12 conf
COC(=O)C1(C)Nc2ccccc2C(=O)N1c1ccccc1OC (stereo not drawn) | 0 | 1 | 0 | -1 | -1 | . | .
CCOC(=O)C(=NCC1CCCO1)NNc1cc(Cl)ccc1Cl (stereo not drawn) | -1 | 1 | 0 | 7.5* | 0 | 0 | 1
CCOC(=O)[C@@]12CN(C(=O)OC(C)(C)C)CC=C1N(Cc1ccc(OC)cc1)C(=O)[C@H]2CC(=O)NCc1ccc(C)o1 | -1 | -2 | -1 | -3 | . | . | .
CCc1ccc(C(=O)Cn2ccsc2=N)cc1 | 2.1* | 20* | 3 | 19* | 3 | 2 | 12*
O=C(Nc1ccc(F)cc1)c1nsc(Cl)c1Cl | 2.8* | 11* | 2 | 9.7* | 3 | 1 | 11*
Fc1ccc(OCc2nnc(-c3ccccc3Br)o2)c(Cl)c1 | 0 | 11* | 1 | 7.1* | 1 | 1 | 3
COc1ccccc1Cc1c(-c2ccc(C)cc2)nc2cc(C)c(Br)c(C)n12 | 1.9* | 12* | 3 | 9.9* | . | 0 | 11*
C/C(=N\Nc1nc(C(C)(C)C)cs1)c1ccccc1 | 2.2* | 13* | 1 | 7.0* | 6.6* | 1 | 8.6*
CCCCOCCCNC(=O)C[C@H]1C[C@@]2(C(=O)OC)C(=C[C@H](C(C)(C)C)O[C@@H]2C)N(Cc2ccco2)C1=O | -2 | 0 | -1 | -3 | . | . | .
CC1C/C(=C/c2cccs2)C(=O)/C(=C/c2cccs2)C1 (stereo not drawn) | 0 | 1 | 0 | -1 | -1 | . | .
CC(C)=NNc1nc(-c2ccccc2)cs1 | 0 | 5 | 0 | 7.2* | 2 | 0 | 2
O=C(CSc1nnc(-c2cccnc2)n1Cc1ccco1)c1ccccc1 | -1 | -2 | 1 | 6.6* | 1 | 0 | 2
Cc1ccc(S(=O)(=O)CCC(=O)OCC(=O)c2c[nH]c3ccccc23)cc1 | 0 | 5 | -1 | 9.4* | 0 | 0 | 5.8*
Fc1cccc(Cc2c(-c3cccc(Br)c3)nc3c(Cl)cc(C(F)(F)F)cn23)c1 | 0 | 1 | 0 | 6.6* | . | 0 | 1
COC(=O)C1=C(C)N(Cc2ccc(C(F)(F)F)cc2)C(=NCc2ccc(OC)cc2)NC1c1ccccc1C(F)(F)F (stereo not drawn) | -1 | 1 | -1 | 2 | . | . | .
COc1ccc(OC)c2nc3c(C(=O)NCCN(C)C)cccc3nc12 | 0 | 2 | 1 | 11* | 1 | 0 | 9.2*
O=C(CSc1nnc(-c2ccccc2F)n1Cc1ccco1)Nc1ccccc1-c1ccccc1 | -2 | 0 | -1 | -1 | . | . | .
COc1ccccc1C(=O)N/N=C1/NC(=O)CC(C(=O)Nc2ccccc2)S1 (stereo not drawn) | -1 | 0 | 0 | 3 | 1 | . | .
COc1ccc(N2CCCN(CC(=O)Nc3ccc(Cl)c(Cl)c3)CC2)cc1 | -1 | -2 | 0 | 0 | . | . | .
COC(=O)CCc1ccc(O)cc1 | -1 | 1 | 1 | -1 | 2 | . | .
COc1cccc2sc(Nc3nnc(-c4ccc(F)cc4)o3)nc12 | 0 | 4 | -1 | 7.8* | 0 | 0 | 4
